POLB inh: qHTS Assay for Inhibitors of DNA Polymerase Beta; Potency, µM (doses to about 114 µM), for inactives: at the top dose activity change, negative = inhibition, hits mostly inhibitors; Pol beta primer extension/strand displacement, fluorescence kinetic; AID 485314, 2010; hit rate 1.3% among 340,000; P06746; also: potency is read from the fitted curve at half-maximal effect; % is scaled to controls: 0 for no effect and ±100 for the full control effect
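Enzyme-only controls used 10 nM Pol beta; buffer lacking enzyme served as negative control. Compound preincubated 15 min, then 50 nM substrate added; 0 and 10 min reads at room temperature.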
PI5P4Ka inh: qHTS for Inhibitors of phosphatidylinositol 5-phosphate 4-kinase (PI5P4K) | max response, % | Phosphatidylinositol 5-phosphate 4-kinase type-2 alpha (Homo sapiens), P48426 | PI5P4Kalpha enzyme, ADP-Glo luminescence, 60 min; hits give low values | AID 652105, 2013 | hit rate 1.2% among 330,000; active = max response of -50% or lower; inconclusive = between -30% and -50%; inactive = -30% or higher; also: value at the top dose of about 77 µM; % is scaled to controls: 0 for no effect and ±100 for the full control effect
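ADP-Glo luminescence end-point read after a 60 min room-temperature kinase reaction of PI5P4Kalpha plus substrate, initiated with ATP at 5 microM final. Buffer: 0.038 M HEPES pH 7.4, EGTA, 0.1% CHAPS, 5% DMSO.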
Pol kappa inh: qHTS for Inhibitors of Polymerase Kappa. DNA polymerase kappa (Homo sapiens), Q9UBT6. purified Pol kappa, fluorescent DNA synthesis assay, 10 min. Potency, µM (titrated, usually from 107 µM), inactives show top-dose activity, negative = inhibition, most hits filed as inhibitors. hit rate 0.53% among 400,000; also: potency is read from the fitted curve at half-maximal effect; % is scaled to controls: 0 for no effect and ±100 for the full control effect
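50 nM final substrate added after 15 min RT preincubation of 10 nM Pol kappa with compound; fluorescence read at 0 and 10 min.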
Pol eta inh: qHTS for Inhibitors of Polymerase Eta; Potency, µM (highest dose often 114 µM), without a hit: top-dose activity change, negative = inhibition, usual class: inhibitors; hit rate 1.2% among 390,000; DNA polymerase eta (Homo sapiens), Q9Y253; recombinant Pol eta, fluorescent DNA replication assay; AID 588591, 2011; also: potency is read from the fitted curve at half-maximal effect; % is scaled to controls: 0 for no effect and ±100 for the full control effect
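Pol eta at 10 nM preincubated with compounds 15 min at room temperature; reaction started with fluorescent substrate (50 nM final) and read kinetically at 0 and 10 min.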
Pol iota inh: qHTS for Inhibitors of Polymerase Iota | Pol iota fluorescent replication assay, 10 min | Potency, µM (series often up to 115 µM), for the others: at the highest dose activity, negative = inhibition, actives largely listed as inhibitors | hit rate 1% among 390,000 | DNA polymerase iota (Homo sapiens), Q9UNA4; also: potency is read from the fitted curve at half-maximal effect
Target sequence (Q9UNA4 whole entry, looked up): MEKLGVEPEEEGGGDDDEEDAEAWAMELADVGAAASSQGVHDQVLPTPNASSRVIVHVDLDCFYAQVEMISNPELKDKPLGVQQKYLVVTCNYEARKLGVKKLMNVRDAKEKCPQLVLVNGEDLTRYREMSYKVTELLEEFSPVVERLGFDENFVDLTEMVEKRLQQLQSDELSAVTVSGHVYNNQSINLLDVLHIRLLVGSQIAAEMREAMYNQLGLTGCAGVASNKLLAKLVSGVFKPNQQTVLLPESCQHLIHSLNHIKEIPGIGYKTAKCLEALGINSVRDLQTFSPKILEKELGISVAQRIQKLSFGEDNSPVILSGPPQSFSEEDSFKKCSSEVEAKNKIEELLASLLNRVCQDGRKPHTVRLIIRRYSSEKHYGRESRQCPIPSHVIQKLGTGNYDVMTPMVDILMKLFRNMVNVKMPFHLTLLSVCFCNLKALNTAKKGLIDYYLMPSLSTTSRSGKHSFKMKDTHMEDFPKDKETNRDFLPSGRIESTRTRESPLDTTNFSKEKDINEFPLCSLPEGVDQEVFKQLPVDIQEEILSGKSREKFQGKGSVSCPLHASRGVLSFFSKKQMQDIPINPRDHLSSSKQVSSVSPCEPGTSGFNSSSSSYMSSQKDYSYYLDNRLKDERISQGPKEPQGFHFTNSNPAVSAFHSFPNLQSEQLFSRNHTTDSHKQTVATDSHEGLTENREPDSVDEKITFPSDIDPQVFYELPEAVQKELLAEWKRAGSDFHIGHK
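Pol iota at 10 nM preincubated 15 min with compounds at room temperature; reaction started with fluorescent substrate, 50 nM final. Fluorescence read kinetically at 0 and 10 min; buffer-only wells as negative control.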
PI4K2A block: qHTS for small molecular inhibitors of PI4K2A | hit rate 0.13% among 420,000 | activity change, negative = inhibition, % at 76.9 µM | purified PI4K2A, ADP-Glo luminescence, 1 h; hits give low values | AID 1346378, 2018; in the data active = activity change below about -50%; inconclusive = mostly about -30% to -49%;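 also: -100% = wells without enzyme as full effect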
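In this quantitative HTS, ADP production by PI4K2A was quantified luminescently after 1 h at ambient temperature; 100 microM adenosine served as plate-quality control.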
An asterisk follows results filed as active; ? = inconclusive; . = not tested or not shown; ! = repeats disagree; [ ] = another dose, or the depositor's remark. A selection: hits, their analogues and other compounds. The true share with any hit is near 2.8%. Unless noted, calls follow the shape of the dose curve; as a rule, active = well fitted inhibition curve with a large enough effect; inconclusive = small, poorly fitted or top-dose-only effect, or another doubt; inactive = no such curve, though single readings can be large or run the other way.

SMILES	POLB inh	PI5P4Ka inh	Pol kappa inh	Pol eta inh	Pol iota inh	PI4K2A block
Cc1cc(C(F)(F)F)n(-c2nc(C(=O)N/N=C/c3ccc(F)cc3)cs2)n1	1.5%	-1.6	-12.7%	-11.0%	89.1µM*	3.8
N#C/C(=C/c1cn[nH]c1-c1ccc(Br)cc1)C(=O)O	-3.9%	-76.4*	3.4%	-4.9%	48.2%	47.2
Cc1ccc(CCC(=O)Nc2ccc(S(N)(=O)=O)cc2)o1	-20.4%	-19.1	-26.5%	14.1µM*	-16.0%	0.4
O=C(O)Cn1nc(N2CCN(c3ccccc3)CC2)ccc1=O	1.1%	.	-3.2%	-18.8%	7.2%	-5.8
Brc1ccc(CSc2ncn[nH]2)cc1	3.3%	-0.8	-11.5%	-8.3%	2.7%	9.6
O=C(COc1ccccc1/C=C1\SC(=O)NC1=O)Nc1ccccc1	-19.5%	?	-4.1%	17.8µM*	?	-4.0
CCCCOc1ccccc1C(=O)Nc1nonc1-c1ccccc1	11.6%	.	-17.0%	-14.4%	-1.3%	-5.4
CC1CCC2(CC1)NC(=O)N(Cc1cc(=O)n3ccsc3n1)C2=O (stereo not drawn)	-0.1%	-8.7	-7.5%	-8.4%	-22.9%	-0.8
CC1=NN2C(=N)/C(=C\c3cc(C)n(-c4cccc(C)c4)c3C)C(=O)N=C2S1	0.1%	-15.8	-10.5%	-18.1%	-22.4%[58.9 µM]	-3.8
CCCCNS(=O)(=O)/C=C/c1ccc(OC)cc1CNC(=O)OC(C)(C)C	.	.	.	.	.	5.5
CC(C)(C)c1ccc(OCC(=O)NCc2ccco2)c(Br)c1	?	?	-23.1%	44.7µM*	?	-4.8
Cc1c2ccccc2nc2ccccc12	.	-7.4	-19.8%	-1.5%	-20.0%[58.9 µM]	-2.6
COC(=O)[C@]12CCCCC=C1N(CCC1=CCCCC1)C(=O)[C@H](CC(=O)NCc1cccc(C(F)(F)F)c1)C2	.	4.5	.	.	.	2.9
COc1ccccc1OCC(=O)Nc1sc2c(c1C(N)=O)CCC2	.	?	?	?	?	-10.8
Cc1cccc(C)c1OC(=O)CSc1nnc(-c2ccc3c(c2)OCO3)o1	4.6%	.	3.7%	-12.7%	17.0%	-3.1
O=C1C=C(O)c2c(O)cccc2C1=O	15.8µM*	.	.	.	.	.
CCC(=O)Nc1cccc(NC(C)=O)c1	22.4µM*	.	.	.	.	.
CCn1c(=O)cc(OCC(=O)NCc2ccco2)c2ccccc21	44.7µM*	0.0	-14.5%	?	?	-7.6
Cc1c(NS(=O)(=O)c2cccc(C(=O)NCc3ccc(Cl)cc3)c2)c(=O)n(-c2ccccc2)n1C	?	0.2	-11.2%	-1.9%	15.0%	0.7
O=C(CCCCCCCC(=O)NNC(=O)Nc1ccccc1)NNC(=O)Nc1ccccc1	31.6µM*	-6.2	-31.7%	-29.0%	?	-22.9
Cc1ccc(/C=c2\sc3nc(-c4ccccc4Br)nn3c2=O)o1	14.1µM*	?	20µM*	10µM*	?	2.7
CO/N=C/NC(=O)c1ccc([N+](=O)[O-])c(CS(=O)(=O)c2ccc(Cl)cc2)c1	10.1%	-50.4*	-5.8%	-19.3%	-5.4%	-3.8
NC(=NCc1ccccc1)NC(=O)OCc1ccccc1	.	.	.	.	.	0.4
Cc1ccccc1-n1sc2cc(F)ccc2c1=O	13.6%	-88.1*	-8.2%	-11.3%	82.1%	6.0
O=C1/C(=C\c2ccco2)CCC/C1=C\c1ccco1	7.08µM*	?	8.91µM*	?	2.82µM*	-27.5
SMILES	POLB inh	PI5P4Ka inh	Pol kappa inh	Pol eta inh	Pol iota inh	PI4K2A block
O=c1c2ccccc2sn1-c1cccc(Cl)c1	.	-101.4*	.	1.2%	.	-15.0
O=C1C=C(Nc2ccc(O)cc2)CC(c2ccco2)C1 (stereo not drawn)	-21.1%	-8.3	-3.2%	?	-5.0%	-9.0
O=C(O)/C=C/C(=O)Nc1ccc(Oc2ccc(NC(=O)/C=C/C(=O)O)cc2)cc1	39.8µM*	.	.	.	.	.
CC(CN1CCN(c2ccccc2)CC1)c1ccccc1 (stereo not drawn)	14.9%	.	-16.3%	-9.7%	44.7µM*	5.5
CNc1nnc(-c2cc3cc(Cl)ccc3oc2=O)s1	?	-0.8	-12.9%	-9.5%	-2.2%	-12.3
O=C(O)/C(=C\c1ccc(Cl)c([N+](=O)[O-])c1)c1ccc(S(=O)(=O)N2CCCCC2)s1	?	-23.7	-31.7%	79.4µM*	?	7.4
Cc1ccccc1-c1ccc2ncnc(NCCN3CCOCC3)c2c1	.	.	-3.8%[60.1 µM]	.	.	.
Cn1c(SCC(=O)NCc2ccco2)nnc1-c1ccccc1	2.7%	-7.0	-21.6%	9.2%	-12.7%	-3.9
CC(=O)Oc1ccc2c(=O)c(-c3ccccc3)coc2c1	-28.3%	-12.2	-11.8%	-17.3%	67.1%	-9.8
Nc1ncc(Br)cc1N=Cc1ccccc1	39.8µM*	-17.3	-27.8%	-23.9%	10µM*	?
CCCCn1c(NC(=O)CC)c(C#N)c2nc3ccccc3nc21	2.3%	4.0	-5.6%	-16.8%	22.4%	2.4
CCCc1cc2c(OC(=O)CC)c(-c3ccc(C(=O)OCC)o3)c(=O)oc2cc1OC	2.1%	-65.3*	-9.5%	?	38.0%	-4.3
Cc1cc(/C=N/NC(N)=S)c(C)n1-c1cccc(Cl)c1	24.9%	-4.2	-8.4%	-16.3%	43.3%	-0.3
Cc1coc2c(C)c3oc(=O)c(CCC(=O)N[C@@H](C)C(=O)N[C@@H](Cc4ccccc4)C(=O)O)c(C)c3cc12	?	3.8	?	28.2µM*	-12.1%	-0.3
CC(C)NC(=O)c1ccc2c(=O)n(CC3CCCO3)c(=S)[nH]c2c1 (stereo not drawn)	-6.1%	-12.0	-6.5%	-4.6%	130.6%	-5.9
CCCOc1ccc(/C=N/NC(=O)c2ccc(Cn3cc([N+](=O)[O-])cn3)o2)cc1	31.6µM*	-11.1	-15.8%	-6.3%	?	0.3
COc1ccc(OC)c(NC(=O)c2cn3c4c(ccc(Cl)c4c2=O)OC(C)C3)c1 (stereo not drawn)	-3.4%	.	4.0%	-0.5%	-4.7%	-2.9
Cc1ccc(NC(=O)c2ccc3c(c2)NC(=O)c2ccccc2S3)c(Cl)c1	?	.	8.6%	-24.9%	79.4µM*	-3.8

Screens (PubChem BioAssay)
